Experimental data reported in PubChem BioAssay AID1159580 (chemical genetic matrix, 2015).
Among all 5,500 compounds or so, about 2,000 (36%) were called active. Another 18% or so got no clear call; they are omitted. Cut-off read from the data, not from the text of the source: active = normalized growth mostly below about 0.91 (no sharp cut-off); inconclusive = no clear call, values can overlap the other calls; inactive = mostly above about 0.92. This is one part of the list.

Assay: chemical genetic growth profiling, strain panel (AID 1159580);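 note: tested at 20 µM; growth read once vehicle control cultures reached saturation at 30 °C; 1 = growth at the plate median or of vehicle wells; lower values mean less growth of the strain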
Conditions: growth OD
[1] = S. cerevisiae deletion strains, locus YDL101C, strain DUN1, stronger effect = lower value
[2] = S. cerevisiae deletion strains, locus YHR030C, strain SLT2, stronger effect = lower value

Measured: normalized growth

Cc1nnsc1C(=O)O/N=C1/CCSc2ccc(F)cc21
inactive: S. cerevisiae deletion strains, locus YAL013W, strain DEP1, stronger effect = lower value 0.975 | S. cerevisiae deletion strains, locus YBR229C, strain ROT2, stronger effect = lower value 0.969 | S. cerevisiae deletion strains, locus YCL061C, strain MRC1, stronger effect = lower value 0.994 | [1] 0.967 | S. cerevisiae deletion strains, locus YDL134C, strain PPH21, stronger effect = lower value 0.982 | S. cerevisiae deletion strains, locus YDR150W, strain NUM1, stronger effect = lower value 0.973 | S. cerevisiae deletion strains, locus YEL061C, strain CIN8, stronger effect = lower value 0.943 | S. cerevisiae deletion strains, locus YGR078C, strain PAC10, stronger effect = lower value 0.973 | S. cerevisiae deletion strains, locus YGR229C, strain SMI1, stronger effect = lower value 0.983 | [2] 0.775 | S. cerevisiae deletion strains, locus YHR087W, strain rtc3, stronger effect = lower value 0.966 | S. cerevisiae deletion strains, locus YJL187C, strain SWE1, stronger effect = lower value 0.996 | S. cerevisiae deletion strains, locus YJR043C, strain POL32, stronger effect = lower value 0.984 | S. cerevisiae deletion strains, locus YJR075W, strain HOC1, stronger effect = lower value 0.994 | S. cerevisiae deletion strains, locus YKL190W, strain CNB1, stronger effect = lower value 0.98 | S. cerevisiae deletion strains, locus YLR039C, strain RIC1, stronger effect = lower value 0.848 | S. cerevisiae deletion strains, locus YLR058C, strain SHM2 (second series), stronger effect = lower value 0.985 | S. cerevisiae deletion strains, locus YLR085C, strain ARP6, stronger effect = lower value 0.856 | S. cerevisiae deletion strains, locus YLR262C, strain YPT6, stronger effect = lower value 0.878 | S. cerevisiae deletion strains, locus YML094W, strain GIM5, stronger effect = lower value 0.932 | S. cerevisiae deletion strains, locus YMR219W, strain ESC1, stronger effect = lower value 0.988 | S. cerevisiae deletion strains, locus YMR263W, strain SAP30, stronger effect = lower value 0.989 | S. cerevisiae deletion strains, locus YNL128W, strain TEP1, stronger effect = lower value 1 | S. cerevisiae deletion strains, locus YNL153C, strain GIM3, stronger effect = lower value 0.971 | S. cerevisiae deletion strains, locus YNL298W, strain CLA4 (second series), stronger effect = lower value 0.973 | S. cerevisiae deletion strains, locus YNL322C, strain KRE1, stronger effect = lower value 0.979 | S. cerevisiae deletion strains, locus YNR030W, strain Alg12, stronger effect = lower value 0.945 | S. cerevisiae deletion strains, locus YOL006C, strain TOP1, stronger effect = lower value 0.981 | S. cerevisiae deletion strains, locus YPL055C, strain LGE1, stronger effect = lower value 0.956 | S. cerevisiae deletion strains, locus YPL241C, strain CIN2, stronger effect = lower value 0.997 | S. cerevisiae deletion strains, locus YPR135W, strain CTF4, stronger effect = lower value 0.874 | S. cerevisiae strains, strain wild type, stronger effect = lower value 0.978

CN(C)/C=C1\CSc2ccc(Cl)cc2C1=O
active: S. cerevisiae deletion strains, locus YER123W, strain YCK3, stronger effect = lower value 0.565 | S. cerevisiae deletion strains, locus YFR019W, strain FAB1, stronger effect = lower value 0.771 | [2] 0.311 | S. cerevisiae deletion strains, locus YJL095W, strain BCK1, stronger effect = lower value 0.444 | S. cerevisiae deletion strains, locus YLR113W, strain HOG1, stronger effect = lower value 0.537 | S. cerevisiae deletion strains, locus YML070W, strain DAK1, stronger effect = lower value 0.618 | S. cerevisiae deletion strains, locus YPL256C, strain CLN2, stronger effect = lower value 0.627
inactive: S. cerevisiae deletion strains, locus YAR019C, strain CDC15, stronger effect = lower value 0.927 | S. cerevisiae deletion strains, locus YBL105C, strain PKC1, stronger effect = lower value 0.957 | S. cerevisiae deletion strains, locus YBR135W, strain CKS1, stronger effect = lower value 0.965 | S. cerevisiae deletion strains, locus YBR136W, strain MEC1, stronger effect = lower value 0.949 | S. cerevisiae deletion strains, locus YBR160W, strain CDC28, stronger effect = lower value 0.95 | S. cerevisiae deletion strains, locus YDL017W, strain CDC7, stronger effect = lower value 0.953 | S. cerevisiae deletion strains, locus YDL028C, strain MPS1, stronger effect = lower value 0.953 | [1] 0.975 | S. cerevisiae deletion strains, locus YDL108W, strain KIN28, stronger effect = lower value 0.947 | S. cerevisiae deletion strains, locus YDL132W, strain cdc53, stronger effect = lower value 0.956 | S. cerevisiae deletion strains, locus YDL214C, strain PRR2, stronger effect = lower value 0.763 | S. cerevisiae deletion strains, locus YDR052C, strain DBF4, stronger effect = lower value 0.967 | S. cerevisiae deletion strains, locus YDR054C, strain cdc34, stronger effect = lower value 0.94 | S. cerevisiae deletion strains, locus YDR226W, strain ADK1, stronger effect = lower value 0.947 | S. cerevisiae deletion strains, locus YDR477W, strain SNF1, stronger effect = lower value 0.832 | S. cerevisiae deletion strains, locus YER133W, strain GLC7, stronger effect = lower value 0.811 | S. cerevisiae deletion strains, locus YFL009W, strain cdc4, stronger effect = lower value 0.944 | S. cerevisiae deletion strains, locus YFL029C, strain CAK1, stronger effect = lower value 0.932 | S. cerevisiae deletion strains, locus YFR003C, strain YPI1, stronger effect = lower value 0.952 | S. cerevisiae deletion strains, locus YFR028C, strain CDC14, stronger effect = lower value 0.942 | S. cerevisiae deletion strains, locus YGR040W, strain KSS1, stronger effect = lower value 0.832 | S. cerevisiae deletion strains, locus YGR052W, strain FMP48, stronger effect = lower value 0.799 | S. cerevisiae deletion strains, locus YGR092W, strain DBF2, stronger effect = lower value 0.824 | S. cerevisiae deletion strains, locus YHR079C, strain IRE1, stronger effect = lower value 0.555 | S. cerevisiae deletion strains, locus YHR082C, strain KSP1, stronger effect = lower value 0.758 | S. cerevisiae deletion strains, locus YHR205W, strain SCH9, stronger effect = lower value 0.75 | S. cerevisiae deletion strains, locus YIL147C, strain SLN1, stronger effect = lower value 0.928 | S. cerevisiae deletion strains, locus YJL128C, strain PBS2, stronger effect = lower value 1.01 | S. cerevisiae deletion strains, locus YJL157C, strain FAR1, stronger effect = lower value 0.775 | S. cerevisiae deletion strains, locus YJR016C, strain ILV3, stronger effect = lower value 0.965 | S. cerevisiae deletion strains, locus YJR066W, strain TOR1 (second series), stronger effect = lower value 0.728 | S. cerevisiae deletion strains, locus YJR066W, strain TOR1, stronger effect = lower value 0.633 | S. cerevisiae deletion strains, locus YKL048C, strain ELM1, stronger effect = lower value 0.937 | S. cerevisiae deletion strains, locus YKL067W, strain YNK1, stronger effect = lower value 0.771 | S. cerevisiae deletion strains, locus YKL101W, strain HSL1, stronger effect = lower value 0.861 | S. cerevisiae deletion strains, locus YKL193C, strain SDS22, stronger effect = lower value 0.938 | S. cerevisiae deletion strains, locus YKL203C, strain TOR2, stronger effect = lower value 0.886 | S. cerevisiae deletion strains, locus YLR133W, strain CKI1, stronger effect = lower value 0.799 | S. cerevisiae deletion strains, locus YLR403W, strain SFP1, stronger effect = lower value 0.792 | S. cerevisiae deletion strains, locus YMR001C, strain CDC5, stronger effect = lower value 0.941 | S. cerevisiae deletion strains, locus YMR205C, strain PFK2 (second series), stronger effect = lower value 0.872 | S. cerevisiae deletion strains, locus YMR277W, strain FCP1, stronger effect = lower value 0.943 | S. cerevisiae deletion strains, locus YNL006W, strain LST8, stronger effect = lower value 0.952 | S. cerevisiae deletion strains, locus YNL020C, strain ARK1, stronger effect = lower value 0.817 | S. cerevisiae deletion strains, locus YNL161W, strain CBK1, stronger effect = lower value 0.955 | S. cerevisiae deletion strains, locus YNL183C, strain NPR1, stronger effect = lower value 0.559 | S. cerevisiae deletion strains, locus YNL207W, strain RIO2, stronger effect = lower value 0.922 | S. cerevisiae deletion strains, locus YNL222W, strain SSU72, stronger effect = lower value 0.955 | S. cerevisiae deletion strains, locus YNL307C, strain MCK1 (second series), stronger effect = lower value 0.822 | S. cerevisiae deletion strains, locus YOL078W, strain AVO1, stronger effect = lower value 0.95 | S. cerevisiae deletion strains, locus YOL136C, strain PFK27, stronger effect = lower value 0.691 | S. cerevisiae deletion strains, locus YOR061W, strain CKA2, stronger effect = lower value 0.831 | S. cerevisiae deletion strains, locus YOR119C, strain RIO1, stronger effect = lower value 0.862 | S. cerevisiae deletion strains, locus YOR231W, strain MKK1, stronger effect = lower value 0.595 | S. cerevisiae deletion strains, locus YOR329C, strain SCD5, stronger effect = lower value 0.953 | S. cerevisiae deletion strains, locus YPL031C, strain PHO85, stronger effect = lower value 0.825 | S. cerevisiae deletion strains, locus YPL153C, strain RAD53, stronger effect = lower value 0.752 | S. cerevisiae deletion strains, locus YPL204W, strain HRR25, stronger effect = lower value 0.802 | S. cerevisiae deletion strains, locus YPL209C, strain IPL1, stronger effect = lower value 0.954 | S. cerevisiae deletion strains, locus YPR025C, strain CCL1, stronger effect = lower value 0.962 | S. cerevisiae deletion strains, locus YPR106W, strain ISR1, stronger effect = lower value 0.95 | S. cerevisiae deletion strains, locus YPR111W, strain DBF20, stronger effect = lower value 0.947 | S. cerevisiae deletion strains, strain NNK1, stronger effect = lower value 0.941 | S. cerevisiae deletion strains, strain TSCII, stronger effect = lower value 0.942
